In PubChem BioAssay:

Test: probe aWnt5a binding to arrayed compounds – biochemical, biotinylated probe, 635/667 nm fluorescence, primary screen (AID 1113);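 note: score merges 667 nm fluorescence intensity with signal-to-noise per printed feature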
Conditions: small-molecule microarray, higher = more signal

Structure (SMILES)	composite z-score
Cc1ccc(S[C@]2(C(=O)NCC(F)(F)F)CC(=O)N(Cc3cc(C(F)(F)F)cc(C(F)(F)F)c3)[C@@H]2c2ccc(CO)cc2)cc1	-0.25
COCCOC(=O)N1C(=O)[C@@]2(c3ccccc31)[C@H](c1ccc(O)cc1)N1[C@H](c3ccccc3)[C@H](c3ccccc3)OC(=O)[C@H]1[C@@H]2C(=O)N1CCN(c2ncccn2)CC1	-0.0084
CCCCC(CC)C(O)C1C=CC2C(=O)N(c3ccccc3)C(=O)C2N1Nc1ccccc1F (stereo not given)	0.0768
COC(=O)C/C=C/C[C@]1(O)C(=O)N(C)c2ccccc21	-0.122
COCCOC(=O)N1C(=O)[C@@]2(c3cc(C#CCCO)ccc31)[C@H](c1ccc(OCCO)cc1)N1[C@H](c3ccccc3)[C@H](c3ccccc3)OC(=O)[C@H]1[C@@H]2C(=O)Nc1nc2ccccc2s1	-0.0977
CC(C)c1ccc(NN2C(C(O)c3ccc(F)cc3)C=CC3C(=O)N(c4ccccc4)C(=O)C32)cc1 (stereo not given)	0.105
O=C1[C@H]2C=C(I)[C@H](C[C@@H]2OCCOCCO)[C@@]12CO2	-0.26
COC(=O)[C@@]1(Cc2ccc(F)cc2)[C@H]2c3cc(C(=O)N4CCCC4)n(CCc4c[nH]c5ccccc45)c3C[C@H]2CN1C(=O)c1ccccc1	0.0718
O=C1OCCC/C=C\[C@H]2OC34C=CCN(c5ccc6ccccc6c5)C(=O)[C@H]3N(CCO)C(=O)[C@@H]4C12 (stereo not given in full)	-0.154
Cc1ccc(S[C@]2(C(=O)O)CC(=O)N(C3CCCCC3)[C@@H]2c2ccc(CO)cc2I)cc1	-0.113
CCCCC(CC)C(O)C1C=CC2C(=O)N(C)C(=O)C2N1Nc1ccccc1 (stereo not given)	-0.0721
N#Cc1ccc(NN2C(C(O)c3ccc(Br)cc3)C=CC3C(=O)N(c4ccccc4)C(=O)C32)cc1 (stereo not given)	0.234
Oc1ccc2cc[n+](Cc3cc4c(cc3Br)OCO4)cc2c1	-0.1
Cc1cc(C)c(C(O)C2C=CC3C(=O)N(c4ccccc4)C(=O)C3N2Nc2ccccc2F)c(C)c1 (stereo not given)	0.184
COCCOC(=O)N1C(=O)[C@@]2(c3cc(C#CC4=CCCCC4)ccc31)[C@H](C(=O)Nc1nc3ccccc3s1)[C@H]1C(=O)O[C@H](c3ccccc3)[C@H](c3ccccc3)N1[C@@H]2c1ccc(O)cc1	-0.15
COc1ccc([Si](C)(C)[C@H]2[C@H](CC(=O)N(CCO)Cc3ccccc3)O[C@@]3(C(=O)N(C)c4c(Br)cc(C)cc43)[C@@H]2C)cc1	-0.176
O=C(c1ccccc1)N1C(=O)[C@]2(Cc3ccccc31)N=C(c1ccc(OCCCO)cc1)O[C@@H]2c1ccccc1	-0.0758
COc1ccc(CCNC(=O)[C@@]2(c3ccc([N+](=O)[O-])cc3)CC(=O)N(C3CCCCC3)[C@@H]2c2ccc(CO)cc2)cc1	-0.0341

Structure (SMILES)	composite z-score
O=C(NCCN1CCOCC1)[C@@H]1c2ccccc2C(=O)N(Cc2ccccc2Cl)[C@H]1c1ccc(CO)cc1	0.0491
CS(=O)(=O)CCOC(=O)C1=CC(c2ccc(CO)cc2)=CC(C2CC2)N(Cc2sc3ccccc3c2Cl)C=C1C(=O)OCCS(C)(=O)=O (stereo not given)	-0.0685
CC1=C2[C@@H](CCc3ccccc3)OB(O)C[C@@H]2[C@@H]2C(=O)N(C)C(=O)[C@@H]2C1	-0.0519
CN1C2C=C(CCCO)C(C3C(=O)N(C(N)=O)C(=O)C32)C1C1CC1 (stereo not given)	-0.0462
NCCCCCCNC(=O)[C@@H]1C[C@@H]2C(=O)N[C@@H](CCCCN)C(=O)N2[C@@H]1c1ccc(O)cc1	-0.172
CC1CC/C=C\[C@H]2OC34C=CCN(C(C)(C)C)C(=O)[C@H]3N(CCCCCO)C(=O)[C@@H]4C2C(=O)O1 (stereo not given in full)	-0.199
Cc1ccc(F)cc1S(=O)(=O)N[C@@H]1CCN(Cc2ccc(Br)cc2)C1	-0.126
COC(=O)[C@@]1(Cc2ccc(OC)cc2)[C@H]2c3cc(C(=O)N4CCCC4)n(CCO)c3C[C@H]2CN1C(=O)c1ccccc1	0.433
CCOC(=O)C[C@H]1[C@H](OC(=O)c2ccccc2-c2ccccc2)[C@@H](NC(=O)c2ccc3ccccc3c2)c2cc(OCCCO)ccc2N1C(=O)c1ccccc1	-0.0981
CCCC1(C(=O)OC)C=C2C(=C(C)C(=O)C2C)CN1 (stereo not given)	-0.0512
O=C1C2C=CC(C(O)C3CC=CCC3)N(Nc3ccccc3)C2C(=O)N1c1ccccc1 (stereo not given)	-0.098
CC(C)N1C(=O)C[C@@](C(=O)NC2CC2)(c2ccc([N+](=O)[O-])cc2)[C@H]1c1ccc(CO)cc1	-0.0934
C=C(C(=O)CC[C@H](OC(=O)c1ccccc1-c1ccccc1C(=O)O)c1cccc(OCCO)c1)C(C)C	-0.184
COC(=O)c1c(CC[C@@H](CO)NC(=O)N[C@@H](C)Cn2cc(-c3ccccn3)nn2)oc(C(C)=O)c1C(=O)OC	-0.0981
COCC(=C=CC[C@H](O)c1ccc(CO)o1)CCO	0.0108
COCC(=C=CC[C@H](O)c1ccc(OCCO)cc1)CCO	-0.0239
COc1cc(NN2C(C(O)c3ccco3)C=CC3C(=O)N(C)C(=O)C32)cc(OC)c1OC (stereo not given)	0.107
